# Measurements published in PubChem BioAssay (NCI).
# This is part of a sample that, as a whole, favours compounds with a hit. Of some 83,000 tested, about 20% had one in any assay.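 Note: values are percent growth. 100 is the growth of untreated cells, values between 100 and 0 indicate rising inhibition; between -100 and 0 indicates cell death.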 Unmarked numbers belong to inactive results. Activity calls are given as the source filed them. The calls were made as follows: active = growth percent below 10; inactive = the rest.
# Legend:
# Assay in all cases: NCI-60 one-dose screen, 48 h (100 = growth as untreated, 0 = no growth, -100 = all killed)
# Settings in all cases: 10 µM unless noted
# NCI-H23 lung = tested on: NCI-H23 lung
# NCI-H226 lung = tested on: NCI-H226 lung
# NCI-H322M lung = tested on: NCI-H322M lung
# HOP-62 NSCLC = tested on: HOP-62 NSCLC
# NCI-H460 lung = tested on: NCI-H460 lung
# HOP-92 NSCLC = tested on: HOP-92 NSCLC
# NCI-H522 lung = tested on: NCI-H522 lung
# A549/ATCC NSCLC = tested on: A549/ATCC NSCLC
# 786-0 renal = tested on: 786-0 renal
# COLO 205 colon = tested on: COLO 205 colon
# DU-145 prostate = tested on: DU-145 prostate
# K-562 leukemia = tested on: K-562 leukemia
# MALME-3M melanoma = tested on: MALME-3M melanoma
# MDA-MB-231 breast = tested on: MDA-MB-231 breast
# RXF 393 renal = tested on: RXF 393 renal
# SF-268 CNS = tested on: SF-268 CNS
# SF-295 CNS = tested on: SF-295 CNS
# SF-539 CNS = tested on: SF-539 CNS
# UACC-257 melanoma = tested on: UACC-257 melanoma
# M14 melanoma = tested on: M14 melanoma
Compound,growth (NCI-H23 lung),growth (NCI-H226 lung),growth (NCI-H322M lung),growth (HOP-62 NSCLC),growth (NCI-H460 lung),growth (HOP-92 NSCLC),growth (NCI-H522 lung),growth (A549/ATCC NSCLC),growth (786-0 renal),growth (COLO 205 colon),growth (DU-145 prostate),growth (K-562 leukemia),growth (MALME-3M melanoma),growth (MDA-MB-231 breast),growth (RXF 393 renal),growth (SF-268 CNS),growth (SF-295 CNS),growth (SF-539 CNS),growth (UACC-257 melanoma),growth (M14 melanoma)
C=C1C(=O)O[C@H]2[C@H]1CC/C(Cn1cc(CNC(=O)/C=C/c3c[nH]c4ccccc34)nn1)=C\CC[C@@]1(C)O[C@@H]21,100%,92.5%,101%,104%,98.1%,82.9%,16.4%,91.6%,102%,67.9%,103%,23.6%,98%,99.7%,84%,93.5%,93.3%,80.4%,74.9%,84.3%
COc1ccc(-n2c(=O)sc3c(Cl)nc(C)nc32)c(OC)c1,79.8%,99.4%,96.5%,86.1%,57.4%,76.9%,78.5%,98.7%,99.2%,99.4%,84.3%,24.9%,101%,80.4%,93.5%,63.3%,104%,105%,85.1%,75.7%
O=C(O)c1nc(-c2ccccc2)oc1N1CCOCC1,98%,103%,91.8%,97%,102%,84.6%,95.9%,100%,97.5%,102%,109%,94%,120%,94.3%,104%,98.3%,107%,115%,104%,106%
C/C=C/C1=CN2C(=O)c3cc(OC4OC(C)C(NC)C(C)(O)C4O)c(C)cc3N=C[C@@H]2C1 (stereo not given in full),-31.7% (active),6.1% (active),-20.1% (active),-8.97% (active),-18.4% (active),2.06% (active),-12.7% (active),7.17% (active),0.564% (active),-42.4% (active),-18.6% (active),5.83% (active),-43% (active),15.7%,-44.9% (active),-28.8% (active),-23.1% (active),-44.9% (active),-1.62% (active),-60.5% (active)
COc1ccc(Nc2nc(N)nc3c2CCN(Cc2ccc(OC)cc2OC)C3=O)cc1,73.1%,88%,71.1%,63.2%,67.8%,7.69% (active),89.3%,85.6%,72.1%,110%,88.6%,72.7%,80.8%,84.7%,81.6%,87.3%,57.1%,63.5%,88.3%,64.6%
COc1cccc(CC(C)=C(c2ccc(OCCN3CCCCC3)cc2)c2ccc(OCCN3CCCCC3)cc2)c1,58%,79.8%,0.584% (active),31.1%,-73.3% (active),-4.48% (active),-75% (active),2.38% (active),-83.7% (active),-81.2% (active),17.8%,-37.3% (active),-88.5% (active),-76.8% (active),-85.5% (active),-18.9% (active),-62% (active),-96.1% (active),-69.3% (active),-64.8% (active)
NC(=O)CCCN1C/C(=C\c2ccccc2)C(=O)c2ccccc21,95.6%,86.4%,88.2%,88.8%,111%,84.4%,80.4%,95.1%,96.6%,105%,102%,97.1%,105%,100%,81.9%,90.2%,94.3%,105%,87.5%,103%
CC1CN(c2oc(-c3ccccc3)nc2C#N)CC(C)O1 (stereo not given),112%,92%,99.1%,103%,99.7%,123%,99.4%,104%,99.6%,116%,99.7%,97.6%,102%,101%,104%,98.2%,99.1%,98.6%,103%,99.3%
C=C1C(=O)O[C@H]2[C@H]1CC/C(Cn1cc(CNC(=O)c3cc4ccccc4[nH]3)nn1)=C\CC[C@@]1(C)O[C@@H]21,84.1%,101%,94.7%,101%,101%,32.2%,-65% (active),93.4%,66.1%,-34.4% (active),52.2%,2.12% (active),0.0965% (active),60.9%,24.5%,68.5%,110%,6.92% (active),61.7%,57.8%
Cc1ccc(-c2csc(NC(=O)CCCCl)n2)cc1,93.1%,78.5%,87.4%,101%,103%,74.8%,83.5%,90.5%,87.3%,112%,99.9%,74.6%,94%,95.8%,105%,85.8%,83.5%,96.3%,103%,103%
O=[N+]([O-])c1cccc(-c2nc3sccn3c2-c2ccnc(NCCCNS(=O)(=O)c3ccc(C(F)(F)F)cc3)n2)c1,29.7%,23.8%,63.1%,50%,40.2%,53%,20.8%,31.3%,51.8%,24.7%,47.3%,20.6%,30.5%,57.3%,55.6%,38.1%,27.2%,70.9%,37.4%,27.7%
CCN(CC)c1ccc(/C=C2\Oc3ccc(O)c(I)c3C2=O)cc1,67.5%,88.8%,96.9%,77.8%,25.5%,81.9%,22.6%,46%,73.6%,64.3%,87%,12.5%,63.4%,65.8%,63%,71.4%,68.9%,58.3%,80.6%,28.7%
CC(C)(C)n1cc(-c2ccnc(NCCCNS(=O)(=O)c3ccccc3)c2)c(-c2cccc(O)c2)n1,72.8%,53.4%,59.1%,66.1%,19.1%,77.7%,45%,38%,25.8%,14.7%,55.1%,4.86% (active),44%,38.6%,52.8%,50.8%,35.1%,38.3%,47.2%,34.1%
CCC(=O)Oc1ccc(/C(=C(/C)Cc2cccc(OC)c2)c2ccc(OCCN(C)C)cc2)cc1,94.2%,111%,94.5%,108%,90.1%,67.2%,87.6%,97.7%,79.7%,102%,93.3%,-26.5% (active),100%,88.2%,88.6%,86.3%,99.2%,90.3%,118%,31.8%
CCN(CC)CCC(CNc1ccnc2cc(Cl)ccc12)c1ccccc1 (stereo not given),80.3%,63%,93.7%,78.4%,67.7%,21.1%,18%,70.4%,69.8%,-39% (active),89.4%,2.5% (active),-47.1% (active),43%,-21% (active),78.3%,-21.4% (active),-15.2% (active),-78.2% (active),-83.9% (active)
